In ChEMBL document CHEMBL3988442, “University of Dundee, Small-Polar-MMV Screening Library” (2021):
In all, about 48,000 compounds went through this assay and about 13,000 (27%) showed an effect of 50% or more. The list shows a part of the results.

tested on: Wolbachia pipientis; test: Anti-Wolbachia Cell-Based Screen; assay type: functional; set-up: scale not given: in the data most compounds retested in dose-response had high values; conditions: 5 µM

Compound | Percent Effect [%]
CC(C)Cc1nc(CSCC(=O)N2CCC(C)CC2)no1 | 4.489
CC(C)NC(=O)C1CN(C(=O)Nc2ccccc2)CC12CCOCC2 (stereo unspecified) | 0.6544
COC(=O)c1sccc1S(=O)(=O)N1CCC(Oc2cnccn2)CC1 | 2.794
CCCn1nccc1C(=O)N1CCCC(C(=O)CCc2ccccc2)C1 (stereo unspecified) | 3.228
CCS(=O)(=O)CCN1CCCC1c1noc(C2CC2)n1 (stereo unspecified) | -6.058
CCOCC1CN(C(=O)c2ccsc2)Cc2nn(C)cc21 (stereo unspecified) | -7.597
O=C(c1ccc[nH]1)N1CCc2c(cccc2S(=O)(=O)N2CCOCC2)C1 | 94.62
CCCc1ccc(C(=O)N2CCc3c(nc(N(C)C)[nH]c3=O)C2)cc1 | 0.7341
Cc1ncccc1OC1(C(=O)NCCc2ccccn2)CCNCC1 | -3.101
O=C(Cn1cc(I)cn1)N1CCOCC1 | 0.7374
Cc1ccccc1-c1cncc(C2CCN(CC(=O)N(C)C)CC2)n1 | 124.8
COCC(C)(C)NC(=O)CC(c1ccccc1)C(F)(F)F (stereo unspecified) | 0.4415
CCc1nc(C2CCCN(C(=O)c3c(C)noc3C)C2)no1 (stereo unspecified) | 106.3
Cn1cnc(S(=O)(=O)N2CCO[C@H]3[C@H](OCC4CC4)CC[C@@H]32)c1 | -0.8778
Cc1ncsc1C(=O)NCc1cccs1 | -3.425
Cc1cccc(C(C)(C)CNC(=O)CN(C)S(=O)(=O)c2cccnc2)c1 | 4.775
CC(C)CN1CCCn2nc(CNC(=O)CCN)cc2C1 | -4.677
Cn1cc(CN2CCCCC2c2ccc(-c3cnn(C)c3)nc2)cn1 (stereo unspecified) | 49.11
COCC(=O)N1CCO[C@]2(CCC[C@H]2COC)C1 | 106.8
COc1nc2ccccc2cc1C1CC(=O)Nc2n[nH]c(C3CCC3)c21 (stereo unspecified) | 94.97
CCN(CC)S(=O)(=O)N1C[C@@H]2CC[C@H](C1)N(Cc1cscn1)C2=O | -30.66
O=C(C1CCCC1)N1CC2(CCN(C3COC3)CC2)Cc2ccccc21 | 95.07

Compound | Percent Effect [%]
CN1C(=O)CCCC12CCCN(C(=O)c1cc(F)cc(F)c1)C2 (stereo unspecified) | 108.3
CN(CCc1ccccc1)c1cnn(CC(=O)N2CCOCC2)c(=O)c1 | 17.19
CCn1ccnc1CN(C)C(C(=O)O)c1ccc(C(C)(C)C#N)cc1 (stereo unspecified) | -18.43
c1csc(-c2nc(CN3CCOC(Cn4cccn4)C3)cs2)c1 (stereo unspecified) | 96.48
Cc1nc(CN2CCOCC3(CCCN(c4cnccn4)C3)C2)cs1.O=C(O)C(F)(F)F (stereo unspecified) | -4.433
COc1ccc(CN2CCOC[C@H](OCCC(C)C)C2)cc1 | 0.3051
CCCn1ncc(-c2ccnc(NC3CCSC3)n2)c1C (stereo unspecified) | -13.99
Cn1cnnc1CN1CCC2(CCCN(C3CCCCC3)C2=O)C1 (stereo unspecified) | 111.9
CN(Cc1nccn1C)S(=O)(=O)Cc1cccc(C#N)c1 | 6.063
OC1(CN2CCCCC2)CCN(c2ccc(C(F)(F)F)cn2)C1 (stereo unspecified) | 107.5
Cc1cnc(N2CCC3(CC2)CC3C(=O)NCC2CC2)nc1 (stereo unspecified) | -18.23
Cc1nc(N)ncc1C(=O)N1CCCC(CCc2ccc(F)cc2)C1 (stereo unspecified) | 102.6
CSC(C)C(=O)N1CCCN(c2ncccc2C#N)CC1 (stereo unspecified) | 94.48
COC(=O)C1CN(CC(=O)Nc2ccccc2Cl)c2ccccc21 (stereo unspecified) | 8.149
Cc1cc(=O)n(C)cc1NC(=O)Cc1ccc(C(F)(F)F)cc1 | -20.5
CCn1ccnc1CN1CCCN(C(=O)c2cnc(C)cn2)CC1 | 120.4
Cc1ccc(C(=O)Nc2cnn(CC(=O)NC3CCCC3)c2)c(=O)[nH]1 | -2.747
COCCNC(=O)c1ccnn1-c1ccc2ccccn12 | -19.09
CC(=O)N1CCN(Cc2ccc(C(F)(F)F)cc2F)CC(O)C1 (stereo unspecified) | -3.674
CNC(=O)C1CCCCN1C(=O)c1n[nH]c(=O)c2ccccc12 (stereo unspecified) | 98.92
CN1CCN(Cc2cn3c(n2)CN(C(=O)c2ccccn2)CC3)CC1.O=C(O)C(F)(F)F.O=C(O)C(F)(F)F.O=C(O)C(F)(F)F | 6.364
Cc1nc[nH]c1CN1CCCn2nc(CN3CCC(F)(F)CC3)cc2C1 | 5.091

Compound | Percent Effect [%]
COCC1N(C(=O)Nc2ccccc2)[C@H]2CC[C@]1(O)CC2 (stereo partly specified) | 103.1
COc1ccccc1CN1C(=O)O[C@@H]2CN(c3nc(C)cnc3C)C[C@@H]21 | -4.864
CCCn1cnnc1CN(C)C(=O)CCC(=O)Nc1cc(C)ccc1F | -24.09
CCOc1nnc(CN(Cc2ccccc2)CC(O)c2ccco2)s1 (stereo unspecified) | 2.067
O=C(CN1C(=O)CCNC1=O)N1CCOC(c2ccc(Cl)c(Cl)c2)C1 (stereo unspecified) | 6.471
CCCn1cc(C(=O)N(C)Cc2nc(-c3ccccn3)no2)c(C)n1 | 4.948
CN(C)Cc1nn(C)c2c1CCN(C(=O)c1cccnc1)C2 | 84.36
Cc1nccn1CCC1CCCCN1C(=O)c1ccc(N(C)C)cc1 (stereo unspecified) | 11.5
COc1ccc(CC(C)(O)CNC(=O)Cc2ccc(F)cc2)cc1 (stereo unspecified) | 8.313
Cc1nnsc1C(=O)N1CCN(CC2CC2)[C@@H]2CS(=O)(=O)C[C@@H]21 | 2.438
CN(C)c1ncnc2c1CCN(C(=O)c1cccnc1)CC2.O=C(O)C(F)(F)F | 9.198
CCc1ccccc1OC1CN(C(=O)c2ccsc2)C1 | -5.309
CCN1CCCC(O)(CNCc2ccccn2)C1 (stereo unspecified) | -18.44
CCNc1ncc(C(=O)N2CCOC(CCCC(C)C)C2)cn1 (stereo unspecified) | 18.06
CCc1csc(CNC(=O)C(CC)n2cccn2)n1 (stereo unspecified) | -1.307
O=C(NC[C@@H]1CCCO1)c1ccc(S(=O)(=O)N[C@@H]2CCNC2)cc1 | -1.141
O=C(O)C(F)(F)F.c1csc(CN2C[C@H](OCC3CC3)[C@H]3COC[C@H]32)n1 | 114.6
CC(=O)N1CCC(n2nccc2-c2cnc(N3CCCC3)nc2)CC1 | 98.34
CCn1nc(CC(C)C)cc1C(=O)N1CCN([C@H]2CCCC[C@@H]2O)CC1 | 0.6704
Cc1ccc2c(n1)N(CCN(C)C)CCN(C(=O)N1CCOCC1)C2 | -2.22
CCN(C(=O)c1ccc(-c2ccccc2)nc1C)C1CC(=O)NC1=O (stereo unspecified) | 2.82
CC(C)(C)C(=O)CN1Cc2ccccc2NCCC1=O | 87.13

Compound | Percent Effect [%]
O=S(=O)(NCc1cc2n(n1)CCNC2)c1ccc(OC(F)(F)F)cc1 | 12.96
O=C(c1ccsc1)N1CCc2onc(CN3CCOCC3)c2C1 | -3.104
CCc1cc(C)nc(N2CCN(C(C)c3nc(C)no3)CC2)n1 (stereo unspecified) | 7.355
CCn1nc(C)cc1C(=O)N1C[C@@H](CN(C)C)[C@@H](CO)C1 | 107.3
Cc1ccc(N2CCN(C(=O)COc3ncccn3)CC2)nn1 | -4.899
CN(C)[C@H]1CCCCN(Cc2ccccc2Cn2cccn2)C1 | 11.28
Cc1cccc(C(=O)NCc2ccc(S(N)(=O)=O)cc2)n1 | -0.8879
COC(=O)CN(C(=O)c1ccc(Cl)o1)c1cccc(F)c1 | -9.604
O=C(Cn1ccnc1)N1C[C@@H]2CC[C@H](Oc3cccc(F)c3)[C@@H]2C1 | 109
CN(C1CCN(c2ccccn2)CC1)S(=O)(=O)N1CCOCC1 | 4.035
CCNc1cc2c(nn1)CCN(C(=O)c1ccc(NC3CC3)nc1)C2 | 18.68
CCCN1Cc2ccccc2NC(=O)C12CCNC2 (stereo unspecified) | 105.5
CC(CNCc1ccncc1)Oc1ccccn1.Cl (stereo unspecified) | 14.12
O=C(NC[C@H]1OC[C@@H](NCc2ccc(F)cc2)[C@@H]1O)N1CCOCC1 | -11.78
CCn1cnnc1C1CCN(C(=O)c2ccc(C(=O)OC)s2)CC1 | -1.592
CC(=O)N1CCC2(CC1)COC(COCc1ccccn1)C2.O=C(O)C(F)(F)F (stereo unspecified) | -3.959
CC(C)(C)NC(=O)CN1CCN(C(=O)Nc2ccc(F)cc2F)CC1 | 10.15
COc1cccc(CN2CCCC3(CCN(C(=O)N4CCCC4)C3)C2)c1.O=C(O)C(F)(F)F (stereo unspecified) | 81.34
Cn1c(C(=O)N2CCC(C3OCCO3)CC2)c(Cl)c2ccccc21 | 4.597
Cc1cnn(CC2CCCN2C(=O)c2cccc(-n3ccc(C)n3)c2)c1 (stereo unspecified) | 119
CC(C)CNC(=O)CN(C)S(C)(=O)=O | 111.5
CCOc1ccc(S(=O)(=O)NCCCc2ccc(N(C)C)cc2)cc1F | 11.9

Compound | Percent Effect [%]
CCC(C(=O)NC1(CN2CCOCC2)CCCC1)n1cccn1 (stereo unspecified) | -7.135
CN1C(=O)C(c2cccnc2)CC12CCN(CCO)CC2 (stereo unspecified) | 110.9
O[C@@H]1CN(CC2=Cc3cc(Cl)ccc3OC2)CC[C@H]1N1CCCCCC1 | 0.906
CN(Cc1cn2c(n1)CN(C(=O)N(C)C)CC2)Cc1ccco1 | 3.747
Cc1ccc(O)c(CN2CCCCC2CCN2CCOCC2)c1 (stereo unspecified) | 102.9
Cc1ccc(CN2CC[C@H]3C[C@H](c4nc(C5CC5)cs4)O[C@@H]3C2)o1 | 7.352
CNC(=O)CCCNCc1c(C(C)C)nn(C)c1N(C)C | -0.6366
CNC(=O)Cc1ccccc1NC(=O)C1CCCC1 | 5.338
CN(C)C(=O)CNC(=O)c1cc(Br)c2c(c1)OCCO2 | -3.612
Cc1cc(NC(=O)C(C)Nc2cccc(COCc3ccco3)c2)on1 (stereo unspecified) | 82.63
Cc1cc2c(=O)n3c(nc2s1)CCN(Cc1cnn(C)c1C)CC3.Cl | -7.845
Cc1ccc(S(N)(=O)=O)cc1C(=O)NC1CCCN(C)C1 (stereo unspecified) | 108
Cc1cc(C(F)F)nn1C(C)C(=O)NCc1ncc[nH]1 (stereo unspecified) | 132.9
CCc1nc(C)sc1CN1CC[C@](O)(CC)[C@H](O)C1 | 116.1
COc1cc(N(C)Cc2cc(C(C)(C)C)n[nH]2)ncn1 | -14.87
COC(=O)CNC(=O)C12CCC(=O)N1c1cc(Cl)ccc1S2 (stereo unspecified) | -3.577
Cn1ccnc1CCNS(=O)(=O)c1cccc(Br)c1 | 11.32
Cc1cnc(N2CCC3(CC2)CC3CNC(=O)C2CCC2)nc1.O=C(O)C(F)(F)F (stereo unspecified) | -2.894
